Bioassay records deposited in PubChem by several laboratories.
This is a sample that favours compounds with a hit; in the whole collection about 0.79% have one here.
E coli growth-1: blocks Escherichia coli growth | OD600, 23 h; active compounds read low | OD600 absorbance (test concentration not listed) | 330,000 compounds, 0.21% hits | AID 1053175;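 active = OD600 absorbance below the run mean of sample wells minus 3.6 SD, in any replicate, cut at about 0.56 in these data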
AI-2 QS modul: Vibrio harveyi AI-2 quorum sensing modulation; Vibrio harveyi JMH597 AI-2 luminescence/OD600 ratio, 9 h; active compounds read low; strain lacks LuxN and CqsS sensors; 0 = neutral-control median; activity change, % at 7.5 µM; 300,000 compounds, 0.4% hits; in the data active = activity change below about -75%, passing the limit was not always enough;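 also: luminescence divided by OD600 gain over 9 h not by final OD600 alone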
phage Ecoli inh: E. coli growth loss with phage present. growth absorbance. inhibition, % at 11.9 µM. 360,000 compounds, 0.26% hits. AID 651602; in the data active = inhibition above about 11%
E coli growth-2: bacterial growth inhibition, counter-screen for AddAB inhibitors | AID 449728 | 330,000 compounds, 0.27% hits | inhibition, % at 11.9 µM | E. coli V3065 growth, OD600 absorbance, 18 h;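 active = inhibition above the campaign's mean inhibition across all tested compounds plus 3 SD, cut at about 9.9% in these data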;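 also: uninfected addAB+ strain grown without phage in ampicillin broth; 0% = DMSO wells and 100% = ciprofloxacin 0.95 µg/ml wells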
AddAB inh: less growth of phage-infected E. coli with AddAB; E. coli expressing H. pylori AddAB, absorbance growth; inhibition, % at 11.9 µM; 330,000 compounds, 0.29% hits; in the data active = inhibition above about 12%;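 also: 0% = vehicle wells of infected cells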
Tat transport: inhibitors of E. coli Tat protein transport. E. coli MC4100 TorA-mCherry Tat export, fluorescence. inhibition, % at 10 µM. 340,000 compounds, 0.036% hits. AID 488895;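 active = mean replicate inhibition at least 50% and at least half of replicates individually reaching 50%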;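 also: exported cargo escapes ClpAP degradation while cytoplasmic cargo is degraded and loses fluorescence; 0% = median of neutral control wells and 100% = median of NaSCN control wells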
RecBCD conf: confirmation: growth loss of phage-infected RecBCD+ E. coli (RecBCD inhibitor screen) | shares compounds with phage Ecoli inh | E. coli V66 + T4 2- phage, growth OD | inhibition, % at 11.9 µM | 890 compounds, 45% hits;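 active = mean inhibition over triplicates exceeding the hit threshold derived in the original primary screen, cut at about 11% in these data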
Ecoli viability: inhibits E. coli viability, flagging RecBCD hits as nonselective; shares compounds with phage Ecoli inh; absorbance (OD) growth; inhibition, % at 11.9 µM; 890 compounds, 29% hits; AID 651983; in the data active = inhibition above about 20%;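 also: E. coli strain V66 grown with compound alone and no phage infection; 0% = bacteria with DMSO vehicle only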
AddAB counter: growth loss of phage-infected AddAB E. coli, RecBCD counter-screen. inhibition, % at 11.9 µM. AID 651984. 890 compounds, 45% hits. shares compounds with phage Ecoli inh. E. coli expressing H. pylori AddAB + T4 phage, OD growth; gene 2 mutant T4, recBCD-deleted host;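 active = mean inhibition above the solvent-only control wells' mean plus 3 SD, cut at about 22% in these data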;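 also: higher means less bacterial growth from phage killing when AddAB is blocked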
Numbers without * were called inactive; / = not tested or not shown; ! = not active in a repeat.

SMILES	E coli growth-1	AI-2 QS modul	phage Ecoli inh	E coli growth-2	AddAB inh	Tat transport	RecBCD conf	Ecoli viability	AddAB counter
Cc1ccc(S(=O)(=O)NN=CC(C)(C)CO)cc1	0.76	/	/	/	/	/	/	/	/
CCN(CC)CC1CN(N=Cc2ccc([N+](=O)[O-])o2)C(=O)O1 (configuration not stated)	0.064*	/	39*	/	/	-9	41*	59*	102*
COc1ccc(NC(=O)NCc2ccc(Cl)cc2)cc1	0.7	-16	4	/	/	-9	/	/	/
CN(C)C(=O)/C(=C/c1ccc(-c2cccc([N+](=O)[O-])c2)o1)NC(=O)c1ccccc1	0.66	7	19*	1	-1	-2	-2	-1	7
O=C(COC(=O)c1n[nH]c2ccccc12)Nc1ccccc1	0.64	-66	3	3	3	7	/	/	/
CCCS(=O)(=O)c1ccc(COC(=O)c2ccc(NC(C)=O)cc2)cc1	0.69	-38	7	4	0	-15	/	/	/
COc1ccc(C)c2sc(=NC(=O)c3ccccc3)n(C)c12	0.78	6	100*	0	-4	-10	-1	1	1
CCOc1ccc(C(=O)/C=C/c2ccc(SC)cc2)cc1	0.71	-12	2	0	1	2	/	/	/
O=C(CCSc1nc2ccccc2s1)N/N=C/c1c(O)ccc2ccccc12	/	24	17*	12*	8	-6	7	10	18
Nc1nc(=S)c2ncn(C3OC(CO)CC3O)c2[nH]1 (configuration not stated)	/	/	12*	/	/	-3	12*	11	38*
CC(=NN1CC(=O)NC1=O)c1ccc([N+](=O)[O-])o1	0.13*	/	50*	/	/	3	24*	44*	103*
COC(=O)/C(=C\c1ccc([N+](=O)[O-])o1)NC(=O)c1ccccc1	0.71	-5	2	1	1	2	/	/	/
CCC(C)Sc1ccc(C2C3C(=O)N(CC)C(=O)C3[C@]3(C(=O)OC)CCCCN23)cc1OC (some centres not stated)	0.69	/	/	/	/	/	/	/	/
CC(=NNc1nc2ccccc2s1)c1ccncn1	/	/	27*	/	/	1	17*	18	25*
Cc1nc(N/N=C/c2ccccn2)sc1C	/	/	16*	18*	20*	/	1	3	16
Nc1nc(=S)c2[nH]c(=S)[nH]c2[nH]1	0.67	/	4	/	/	7	/	/	/
NC(=O)/C(=C\c1ccc([N+](=O)[O-])o1)c1ccco1	/	/	100*	/	/	/	102*	103*	101*
NC(=O)NN=Cc1sc(N2CCCCC2)nc1-c1cccs1	0.68	/	/	/	/	/	/	/	/
Cc1ccnc(NS(=O)(=O)c2ccc(NC(=O)C=Cc3cccs3)cc2)n1	0.73	/	/	/	/	/	/	/	/
CC(C)C(CO)Nc1nc(NCc2ccc(S(N)(=O)=O)cc2)c2ncn(C(C)C)c2n1 (configuration not stated)	0.69	/	/	/	/	/	/	/	/
CCN1C(=O)C2C(c3ccc(-c4ccccc4)cc3)N3CCC[C@@]3(C(=O)OC)C2C1=O (some centres not stated)	0.7	/	/	/	/	/	/	/	/
CN(C)c1ccc(Sc2ccc3nc(N)nc(N)c3c2)cc1	/	/	99*	/	/	/	64*	68*	82*
O=C(NCc1cccnc1)Nc1cccc(C(F)(F)F)c1	0.55	-6	2	/	/	11	/	/	/
COc1cccc(OCC(=O)NNC(=O)c2ccc3ccccc3c2O)c1	0.71	18	15*	/	/	-5	5	7	14
Oc1ccc(C=Nn2c(-c3ccccc3)n[nH]c2=S)cc1	0.7	/	/	/	/	/	/	/	/
SMILES	E coli growth-1	AI-2 QS modul	phage Ecoli inh	E coli growth-2	AddAB inh	Tat transport	RecBCD conf	Ecoli viability	AddAB counter
CC(C)OCC(O)CCc1n[nH]c(=S)n1-c1ccccc1 (configuration not stated)	0.65	10	2	0	1	-6	/	/	/
O=[N+]([O-])c1ccc(C=NN2CCNC2=S)o1	/	/	101*	/	/	/	101*	102*	101*
CC(C)N=C(N)N=C(N)Nc1ccc(Cl)cc1	0.64	/	6	4	-2	15	/	/	/
O=[N+]([O-])c1ccc(O)c(C2CCCCC2)c1	0.19*	/	12*	/	/	-5	7	12	17
O=C(CCCc1ccccc1)NCc1cn2ccsc2n1	0.73	17	96*	1	-4	6	-2	-1	4
FC(F)(F)c1cccc(CNC(=S)Nc2ccccc2)c1	0.6	8	5	3	3	9	/	/	/
COC(=O)NN=Cc1ccc(-c2cc(Cl)c(Cl)cc2Cl)o1	0.68	/	/	/	/	/	/	/	/
COC(=O)C1=C(C(=O)OC)C2N(C)c3ccc(OC)cc3[C@@]23CC(C(=O)OC)N(C(=O)COCc2ccccc2)C3=N1 (some centres not stated)	0.68	/	/	/	/	/	/	/	/
Cc1ccccc1C(=O)NCC(C)NC(=O)c1ccccc1C (configuration not stated)	0.69	19	100*	2	0	-4	-3	-1	1
CCCCCC=NNC(=O)Cc1ccc([N+](=O)[O-])cc1	0.72	/	/	/	/	/	/	/	/
CC(C)N=c1scc(-c2cccs2)n1/N=C/c1ccc(O)c(O)c1O	/	/	16*	7	10	-9	-1	-1	2
NC(=S)NN=Cc1cc(-c2cccc(N)c2)ccn1	/	/	21*	/	/	/	14*	16	32*
O=Cc1cc(N=Nc2ccccc2Cl)ccc1O	0.68	45	12*	7	7	0	5	7	1
O=C(c1cccc(C(F)(F)F)c1)N1CCc2c([nH]c3ccccc23)C1C(F)(F)F (configuration not stated)	0.69	20	75*	0	3	15	0	-1	2
CC(NC(=O)C1CCCCC1)C(c1cccs1)N1CCOCC1 (configuration not stated)	0.75	6	97*	-2	1	0	2	2	2
COC(=O)CC1c2ccc(C(F)(F)F)cc2S(=O)(=O)N1Cc1ccccc1 (configuration not stated)	0.66	/	/	/	/	/	/	/	/
NCCc1cnc[nH]1	0.65	16	13*!	1	1	-5	-6	-8	2
O=C(NCCc1cn2ccccc2n1)c1cc(COc2c(F)cccc2F)on1	0.55	3	12*	7	10	-18	2	5	6
N#Cc1ccc(NN=Cc2cn(-c3ccccc3)nc2-c2ccccc2)c([N+](=O)[O-])c1	0.73	/	/	/	/	/	/	/	/
S=C(Nc1ccc(Br)cc1)NC1CCCCC1	0.67	3	12*	6	8	0	3	5	5
CNCC1Oc2c(NS(=O)(=O)c3cccs3)cccc2C(=O)N(C(C)CO)CC1C (configuration not stated)	0.7	/	/	/	/	/	/	/	/
